Measurements reported in PubChem BioAssay (NCATS).
Activity calls are given as the source filed them. A call without a number means that no potency is given here. The call rests on the fitted dose curve; in most records, active means well fitted activation curve with a large enough effect; inconclusive means small, poorly fitted or top-dose-only effect; inactive means flat fitted curve, though single readings scatter.

assay: Confirmation and Secondary Assay for Modulators of Hemoglobin Beta Chain Splicing at IVS2 705 locus (AID 930); details: HeLa EGFP-705 splicing reporter, GFP fluorescence, 48 h; series mostly up to 46.1 µM
Source text: NIH Chemical Genomics Center [NCGC] NIH Molecular Libraries Screening Centers Network [MLSCN] MLSCN Grant: 1 X01 MH080684-01 PI Name: Dr. Ryszard Kole NCGC Assay Overview: Modulation of Alternative Splicing as Therapy Abnormal splicing is associated with a number of diseases, including cancer and genetic diseases such as cystic fibrosis, muscular dystrophy and beta-thalassemia. Alteration of disease associated splicing patterns provides a promising target for treatment. […] Mutations in the second intron of the b-globin gene at positions 654 or 705 are clinically relevant and cause mis-splicing which results in an out of frame gene product. […] EGFP-705 HeLa Cells as screen system. HeLa cell lines were stably transfected with a construct in which the EGFP (enhanced green fluorescent protein) cDNA was interrupted by the second intron of the beta-globin gene (IVS2-705). The ISV2 intron contains mutations which cause mis-splicing of EGFP and premature termination of EGFP which results in a nonfluorescent protein product. […] Expression of the transgene was driven by the CMV promoter. We concluded that a low molecular weight compound, which restored correct splicing of intron 2 would also generate functional EGFP protein, resulting in a fluorescent signal. Thus, the HeLa cells that express the EGFP-705 construct can be used for validation of splice site specificity of compounds identified in primary screening of the ISV2 654 construct.
NCGC Assay Protocol Summary: Confirmatory Screening. Freshly thawed HeLa EGFP-705 cells were seeded in 5 ul of optimem media (Invitrogen) containing 2 % fetal calf serum (Hyclone) and 1x penicillin/streptomycin (Invitrogen) at a concentration of 500 cells per well in 1536-well plates. Cells were incubated overnight at 37C in 5% CO2. The next day, cells were treated with DMSO, 500 nM antisense ISV2 654 PNA control oligo, or library compound and allowed to grow at 37C in 5% CO2 for 2 days. The PNA oligo blocked the mutation site in the intron and allowed proper (wild type) splicing to occur, resulting in full length EGFP expression and also allowed for optimization of the assay parameters. Plates were read in the Acumen Explorer (TTP Labtech) using 488 nm laser excitation and 500-520 nm emission PMT filter in a 1 x 8 uM capture mode. Fluorescnet objects ranging in size from 5 to 250 uM were measured and the total peak GFP intensity for each well was used for data analysis. Keywords: Thalassemia, beta-thalassemia, beta-globin, EGFP, ISV2 654, ISV2 705, SSO, PNA, antisense, splicing, MLSMR, MLSCN, NIH Roadmap, qHTS, NCGC
Potency means the concentration at half of the fitted maximal effect.

Row | Structure (SMILES) | Potency
1 | O=C(Oc1ccccc1C(=O)O)c1ccccc1O | inactive
2 | CNCC(O)c1ccc(O)c(O)c1 (stereo not given) | inactive
3 | CCN(CC)CCOC(=O)C1(C2CCCCC2)CCCCC1 | inactive
4 | CCn1cc(C(=O)O)c(=O)c2cnc(N3CCNCC3)nc21 | inactive
5 | CN(C)CC[C@@H](c1ccc(Cl)cc1)c1ccccn1 | inactive
6 | CCN(CC)C(C)CN1c2ccccc2Sc2ccccc21 (stereo not given) | inactive
7 | COC(=O)C1=C(C)NC(C)=C(C(=O)OC)C1c1ccccc1[N+](=O)[O-] | inactive
8 | O=C(O)c1ccccc1O | inactive
9 | CC12CCC(CC1)C(C)(C)O2 | inactive
10 | Cc1cc(CC(=O)O)n(C)c1C(=O)c1ccc(Cl)cc1 | inactive
11 | Cc1cc(N)c2ccccc2[n+]1CCCCCCCCCC[n+]1c(C)cc(N)c2ccccc21 | inactive
12 | O=c1cc[nH]c(=S)[nH]1 | inactive
13 | Nc1ccc(S(=O)(=O)Nc2ccc(Cl)nn2)cc1 | inactive
14 | Nc1ccc(S(=O)(=O)NC(=O)c2ccccc2)cc1 | inactive
15 | CN(C)CCOC(C)(c1ccccc1)c1ccccn1 (stereo not given) | inactive
16 | CN(C)CCC=C1c2ccccc2CCc2ccccc21 | inactive
17 | Cn1cc[nH]c1=S | inactive
18 | CSc1ccc2c(c1)C(N1CCN(C)CC1)Cc1ccccc1S2 (stereo not given) | inactive
19 | CC(C)(C(=O)O)c1ccc(C(O)CCCN2CCC(C(O)(c3ccccc3)c3ccccc3)CC2)cc1 (stereo not given) | inactive
20 | NS(=O)(=O)c1cc2c(cc1C(F)(F)F)NC(Cc1ccccc1)NS2(=O)=O (stereo not given) | inactive

Row | Structure (SMILES) | Potency
21 | CCCCN(CCCC)CCCOC(=O)c1ccc(N)cc1 | inactive
22 | c1ccc(CN(CC2=NCCN2)c2ccccc2)cc1 | inactive
23 | CC(COc1ccccc1)NC(C)C(O)c1ccc(O)cc1 (stereo not given) | inactive
24 | CC1=C(CC(=O)O)c2cc(F)ccc2/C1=C\c1ccc(S(C)=O)cc1 (stereo not given) | inactive
25 | C=Cc1c(C)c2cc3[nH]c(cc4nc(cc5nc(cc1[nH]2)C(C)=C5CCC(=O)O)C(CCC(=O)O)=C4C)c(C)c3C=C | inactive
26 | NC(=O)N/N=C/c1ccc([N+](=O)[O-])o1 | inactive
27 | COc1ccc(Cl)cc1C(=O)NCCc1ccc(S(=O)(=O)NC(=O)NC2CCCCC2)cc1 | inactive
28 | CCN(CC)CCNC(=O)c1cc(Cl)c(N)cc1OC | inactive
29 | c1ccc2c(CC3=NCCN3)cccc2c1 | inactive
30 | CCCCCCCCCCCCCCCCCCOCC(O)CO (stereo not given) | inactive
31 | CCN(CC)CCCC(C)Nc1c2ccc(Cl)cc2nc2ccc(OC)cc12 (stereo not given) | 7.94 µM (active)
32 | OCCN1CCN(CCCN2c3ccccc3Sc3ccc(Cl)cc32)CC1 | inactive
33 | CNCCC(Oc1ccc(C(F)(F)F)cc1)c1ccccc1 (stereo not given) | inactive
34 | OCC(O)CN1CCN(c2ccccc2)CC1 (stereo not given) | inactive
35 | NS(=O)(=O)c1cc2c(cc1Cl)NC(CSCc1ccccc1)=NS2(=O)=O | inactive
36 | CC(CN(C)C)CN1c2ccccc2CCc2ccccc21 (stereo not given) | inactive
37 | NC(=O)NC(=O)Cc1ccccc1 | inactive
38 | CN(C)CCCN1c2ccccc2Sc2ccc(Cl)cc21 | inactive
39 | Nc1ccc(S(=O)(=O)Nc2nccs2)cc1 | inactive
40 | Oc1cccc(O)c1 | inactive
